What all share (assay): NCI-60 one-dose screen, 48 h (100 = growth as untreated, 0 = no growth, -100 = all killed)
Assay [1] concerns BT-549 breast. The note with it: 10 µM unless noted.
Assay [2] deals with MDA-MB-435 melanoma. The note with it: 10 µM unless noted.
For assay [3], the system named is SW-620 colon. The note with it: 10 µM unless noted.
Assay [4] concerns MCF7 breast. The note with it: 10 µM.
The subject of assay [5] is HCT-116 colon. The note with it: 10 µM unless noted.
Assay [6] concerns HCC-2998 colon. The note with it: 10 µM unless noted.
For assay [7], the system named is KM12 colon. The note with it: 10 µM unless noted.

Compounds without any hit were thinned out: in the full panel of roughly 83,000, 20% have a hit.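 Interpretation: 100, growth as untreated; towards 0, rising growth inhibition; 0, no net growth; 0 to -100, cell death. Compounds scoring below 10 were considered active.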 Unmarked numbers belong to inactive results. Activity calls are given as the source filed them.

As to `CC(=O)c1ccc(Cc2ccc(C(C)=O)s2)s1`, the growth was 110% in assay [1]; 107% in assay [2]; 103% in assay [3]; 85.1% in assay [4]; 103% in assay [5]; 104% in assay [6]. In addition, in assay [7], the growth is 95.2%.

In the case of `O=C1/C(=C/c2ccc(O)cc2)COc2ccc(O)c(O)c21`, the growth in assay [1] is 57.5%; in assay [2], 19.5%; in assay [3] it was 28.4%; in assay [4] it was 13.8%; in assay [5] it was 20.8%; in assay [6], 75.7%. The growth in assay [7] is 19.8%.

With `CSc1nc2c(c(=O)n1C)N=C1c3ccccc3C(=O)C1C(c1ccccc1)N2` (configuration not stated), the growth in assay [1] was 82.3%; in assay [2], 7.03% (active); in assay [3], 70.7%; in assay [4], 58.7%; in assay [5], 71.3%; in assay [6], 64.8%. For the same compound, in assay [7], the growth was 63.5%.

As to `S=C1NC2(c3ccccc3)CCC(=S)N2c2ccccc21` (configuration not stated), the growth in assay [1] was 107%; in assay [2], 101%; in assay [3], 108%; in assay [4] it was 108%; in assay [5] it was 103%; in assay [6] it was 127%. For the same compound, the growth in assay [7] was 108%.

For the compound `COc1ccc(N(C)c2nc(N)nc3sc4c(c23)CCCC4)cc1`, the growth was 24% in assay [1]; -9.59% (active) in assay [2]; 28.7% in assay [3]; 15.2% in assay [4]; 1.18% (active) in assay [5]; 7.08% (active) in assay [6]. In assay [7], the growth is 7.2% (active).

As for `Cc1ccc(C)c(-c2csc(Nc3ccc(C)c(C)c3)n2)c1`, the growth was 64.6% in assay [1]; -58.3% (active) in assay [2]; -33% (active) in assay [3]; -30.3% (active) in assay [4]; 3.25% (active) in assay [5]; 27.6% in assay [6]. Besides, in assay [7], the growth was 59.5%.

Regarding `COc1ccc2oc(=O)cc(Cn3cc(Cn4cnc5c4c(=O)n(C)c(=O)n5C)nn3)c2c1`, the growth was 105% in assay [1]; 108% in assay [2]; 105% in assay [3]; 92.1% in assay [4]; 102% in assay [5]; 95.9% in assay [6]. Besides, in assay [7], the growth is 105%.

For the compound `O=C(O)CCC(=O)c1ccc(C2CCCCCC2)cc1`, the growth in assay [1] was 94.9%; in assay [2], 105%; in assay [3], 107%; in assay [4] it was 96.6%; in assay [5], 98.5%; in assay [6] it was 108%. Moreover, the growth in assay [7] is 105%.

Regarding `CCCCc1c(CCC)c(=N)c2ccccc2n1C`, the growth is 88.1% in assay [1]; 64.9% in assay [2]; 59% in assay [3]; 50.2% in assay [4]; 64.1% in assay [5]; 107% in assay [6]. The growth in assay [7] is 77.2%.

On to `CCOc1ccc2nc(C)cc(Nc3ccc(Br)cc3)c2c1`, for which the growth is 108% in assay [1]; 110% in assay [2]; 94.8% in assay [3]; 76.6% in assay [4]; 80.4% in assay [5]; 117% in assay [6]. In addition, the growth in assay [7] is 108%.

Regarding `COc1ccc(C)c2sc(N(Cc3cccnc3)C(=O)c3ccc(C#N)cc3)nc12`, the growth in assay [1] was 21.7%; in assay [2], 10.1%; in assay [3], 10.8%; in assay [4], 3.83% (active); in assay [5], 13.2%; in assay [6], 10.9%. Besides, the growth in assay [7] is 18.2%.

On to `COc1ccc(Nc2cc(C)nc(NCc3ccccc3)n2)cc1`, for which the growth in assay [1] is 97.6%; in assay [2], 18.5%; in assay [3] it was 15%; in assay [4] it was 11.1%; in assay [5], 15.4%; in assay [6] it was 21.2%. The growth in assay [7] is 5.56% (active).

As for `COc1ccccc1N1CCN(C(CNS(=O)(=O)c2ccc(Cl)cc2)c2cccnc2)CC1` (configuration not stated), the growth was 84.9% in assay [1]; 86.6% in assay [2]; 101% in assay [3]; 78.3% in assay [4]; 82.6% in assay [5]; 88% in assay [6]. The growth in assay [7] was 61.4%.

Take `CCOc1cc(Cl)c(C(C)NC(=O)c2cccc(OC)c2)cc1OCC` (configuration not stated): the growth in assay [1] was -27.7% (active); in assay [2], -28.6% (active); in assay [3], -50.9% (active); in assay [4], 3.38% (active); in assay [5], -57.5% (active); in assay [6] it was -85.1% (active). Also, in assay [7], the growth is 0.624% (active).

In the case of `CCC(C)(C)C(=O)O[C@H]1C[C@@H](C)C=C2C=C[C@H](C)[C@H](CC[C@@H]3CC=CC(=O)O3)[C@H]21`, the growth is 95.9% in assay [1]; 60.3% in assay [2]; 17.7% in assay [3]; 36.8% in assay [4]; -5.88% (active) in assay [5]; 88.8% in assay [6]. Moreover, the growth in assay [7] is 87.5%.

Take `Cc1ccc2c(n1)C(=O)C(Oc1ccc(Br)cc1)=CC2=O`: the growth in assay [1] is 86.5%; in assay [2], 101%; in assay [3] it was 94%; in assay [4], 85.6%; in assay [5] it was 87.3%; in assay [6] it was 101%. Also, in assay [7], the growth was 102%.

As for `O=Cc1cc2ccccc2nc1Nc1nccs1`, the growth is 88.9% in assay [1]; 81.4% in assay [2]; 27.5% in assay [3]; 13.2% in assay [4]; 54.3% in assay [5]; 87.6% in assay [6]. Also, the growth in assay [7] was 56.2%.

Consider `Oc1[nH]c2ccccc2c1N=Nc1nnc2n1N=C(c1ccccc1)CS2`, for which the growth in assay [1] is 72.8%; in assay [2], 93.8%; in assay [3], 106%; in assay [4] it was 71.9%; in assay [5] it was 86.4%; in assay [6], 81.3%. For the same compound, in assay [7], the growth is 95.2%.

As for `CN(C)c1ccc(/C=C/c2ccnc3c(O)cccc23)cc1`, the growth is 17.8% in assay [1]; 18.6% in assay [2]; 21.6% in assay [3]; 18.2% in assay [4]; 18.6% in assay [5]; 55.7% in assay [6]. In addition, the growth in assay [7] was 16.2%.

On to `O=C(CN1C=NC2C(N3CCOCC3)=NC=NC21)c1ccc(Br)cc1` (configuration not stated), for which the growth in assay [1] is 103%; in assay [2], 101%; in assay [3] it was 100%; in assay [4] it was 99.1%; in assay [5], 103%; in assay [6], 111%. Moreover, the growth in assay [7] is 107%.

As to `CN1C(=O)N(C)C2C1NN=c1s/c(=C\c3ccc(Cl)cc3Cl)c(=O)n12` (configuration not stated), the growth in assay [1] was 17.4%; in assay [2] it was -17% (active); in assay [3], 27.8%; in assay [4], 17.7%; in assay [5], 8.45% (active); in assay [6] it was 21.7%. Also, the growth in assay [7] is 6.57% (active).

For `Cc1ccc(NCCNCC(O)CO)c2c(=O)c3ccccc3sc12` (configuration not stated), the growth in assay [1] was 63.2%; in assay [2] it was -26% (active); in assay [3] it was -78.7% (active); in assay [4] it was -53.6% (active); in assay [5] it was -66.1% (active); in assay [6] it was -75.1% (active). In addition, the growth in assay [7] is 15.4%.

Consider `O=C(c1nc2ccccc2[nH]1)C1C(c2ccc(F)cc2)C2CC3CCCCC3N2[C@@]12C(=O)Nc1ccc(Cl)cc12` (some centres not stated), for which the growth is 77.4% in assay [1]; 42.4% in assay [2]; 41% in assay [3]; 21.4% in assay [4]; 28% in assay [5]; 43% in assay [6]. Also, in assay [7], the growth was 43.9%.

As for `COc1cc2cc3c(=O)n4c(cc5cc(OC)ncc54)c(=O)n3c2cn1`, the growth in assay [1] is 106%; in assay [2], 110%; in assay [3] it was 105%; in assay [4], 95.4%; in assay [5], 100%; in assay [6] it was 106%. Further, the growth in assay [7] was 105%.

Regarding `Cc1ccccc1CNC(=O)C1CN(c2ccc(Cl)cc2)N(c2ccc(Cl)cc2)C1=O` (configuration not stated), the growth in assay [1] is 90.6%; in assay [2] it was 35.9%; in assay [3], 81.9%; in assay [4], 74.1%; in assay [5], 83.8%; in assay [6], 100%. The growth in assay [7] is 87.2%.

On to `O=C(NN1C(=O)CSC1c1ccc(Cl)cc1)c1[nH]c2ccc(F)cc2c1-c1ccccc1` (configuration not stated), for which the growth in assay [1] is 50.9%; in assay [2], 44.9%; in assay [3], 77.8%; in assay [4] it was 14.6%; in assay [5], 31.6%; in assay [6] it was 6.69% (active). The growth in assay [7] was 44.8%.

Values taken from PubChem BioAssay (NCI).
